Key:
Type in all cases: functional
[1] = biological target: Solute carrier family 2, facilitated glucose transporter member 1 (Homo sapiens) (UniProt P11166); test: ST_JUDE_LEISH: Cytotoxicity at 2uM final concentration against transgenic Leishmania Mexicana promastigotes LmGLUT1 that are glucose transport deficient and complemented with the human glucose transporter GLUT1. Activity is measured by DNA content using SYBR green in vitro
[2] = biological target: Hexose transporter 1 (Plasmodium falciparum) (UniProt O97467); test: ST_JUDE_LEISH: Cytotoxicity at 2uM final concentration against transgenic Leishmania Mexicana promastigotes LmPfHT that are glucose transport deficient and complemented with the Plasmodium falciparum hexose transporter. Activity is measured by DNA content using SYBR green in vitro
[3] = biological target: Glucose transporter (Leishmania mexicana) (UniProt O61059); test: ST_JUDE_LEISH: Cytotoxicity at 2uM final concentration against transgenic Leishmania Mexicana promastigotes LmGT2 that are glucose transport deficient and complemented with the L. Mexicana glucose transporter 2. Activity is measured by DNA content using SYBR green in vitro

Solute carrier family 2, facilitated glucose transporter member 1 (Homo sapiens), sequence (P11166 whole entry): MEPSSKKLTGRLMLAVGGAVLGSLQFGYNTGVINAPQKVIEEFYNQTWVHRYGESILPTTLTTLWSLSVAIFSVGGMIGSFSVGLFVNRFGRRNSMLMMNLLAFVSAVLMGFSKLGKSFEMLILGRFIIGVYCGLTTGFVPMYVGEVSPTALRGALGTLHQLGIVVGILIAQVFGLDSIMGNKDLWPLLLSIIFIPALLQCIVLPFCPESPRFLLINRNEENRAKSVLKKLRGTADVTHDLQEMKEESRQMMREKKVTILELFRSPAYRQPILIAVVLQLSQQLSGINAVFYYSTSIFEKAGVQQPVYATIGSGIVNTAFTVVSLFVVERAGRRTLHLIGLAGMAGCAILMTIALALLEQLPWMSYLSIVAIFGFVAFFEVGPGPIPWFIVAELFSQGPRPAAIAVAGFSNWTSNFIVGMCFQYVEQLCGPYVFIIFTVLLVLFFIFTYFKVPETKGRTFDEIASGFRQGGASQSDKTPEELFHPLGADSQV

| SMILES | inhibition [1] [%] | inhibition [2] [%] | inhibition [3] [%] |
| --- | --- | --- | --- |
| CC(C)(C)c1ccc(NC(=O)c2cccc(CN3CCCN(Cc4ccsc4)CC3)c2)cc1 | 5.17 | 1.84 | 1.41 |
| CN1CCC(N2CCN(Cc3cccc(-c4ccc(-c5nc6ccccc6[nH]5)cc4)c3)CC2)CC1 | 2.84 | 1.99 | 0.07 |
| Cc1cccc2nc(-c3cccc(-c4ccc(NC(=O)Nc5cccc(C#N)c5)cc4)c3)[nH]c12 | 2.14 | 2.03 | -1.2 |
| COc1ccc(-c2csc(NC(=O)CCC(=O)O)n2)cc1OC | 0.77 | 1.36 | 3.83 |
| Nc1ncnc2nc(-c3ccc(F)cc3)cc(-c3ccc(NC(=O)c4ccccc4)cc3)c12 | 4.74 | 2.67 | 2.02 |
| O=C(NCc1ccccc1[S+]([O-])c1ccccc1CO)C(F)(F)F (centres undefined) | -1.33 | -0.32 | 0.55 |
| COc1cc(NCCCNCc2cn(S(=O)(=O)c3ccccc3)c3ccccc23)nc2ccccc12 | 3.92 | 4.04 | 3.17 |
| COc1ccccc1C1CCN(C2CCC(NC(=O)c3ccc4[nH]c(-c5ccc(C)cc5)nc4c3)CC2)CC1 (centres undefined) | 1.55 | 3.38 | 2.37 |
| CN1CCN(CCCN(Cc2cccc(-c3cccc(CNCCc4ccccc4)c3)c2)C(=O)Nc2ccccc2)CC1 | 8.85 | 9.55 | 7.52 |
| CC(C)c1sc(N2CCN(C)CC2)nc1C(=O)Nc1cccc2c1CCCC2 | 0.42 | 1.67 | 1.79 |
| CCn1c2c(c(=N)c3ccccc31)CCC2 | -0.78 | -2.72 | -1.61 |
| CCCN(CCC)C(=O)c1cc(C(=O)N[C@@H](Cc2ccccc2)[C@H](O)CNCc2cccc(C(F)(F)F)c2)cc(N2CCCCS2(=O)=O)c1 | -1.33 | -0.49 | -0.16 |
| Cc1cc(C(F)(F)F)n2nc(C(=O)N(Cc3cncn3Cc3ccccc3F)CC3CC3)cc2n1 | -1.46 | -0.8 | -0.18 |
| NCCc1cccc(-c2cnc3[nH]cc(-c4ccc(C(=O)O)cc4)c3c2)c1 | 0.56 | 0.29 | 0.03 |
| CC(Nc1nc(Nc2ccc(F)cc2)nc(SCC(N)=O)n1)c1ccccc1 (centres undefined) | 0.82 | 1.3 | 0.81 |
| Cc1cc(NCC2CCN(CC3CCCCC3)C2)nc(Nc2ccc(Br)cc2)n1 (centres undefined) | 8.49 | 7.88 | 3.47 |
| O=C1C(c2ccccc2)=C(Nc2cccc([N+](=O)[O-])c2)c2ccccc21 | 4.58 | 3.72 | 9.44 |

| SMILES | inhibition [1] [%] | inhibition [2] [%] | inhibition [3] [%] |
| --- | --- | --- | --- |
| C=CCn1c(Cc2ccccc2)nnc1Sc1ccc(C#N)c([N+](=O)[O-])c1 | 3.36 | 3.11 | 2.02 |
| N#Cc1ccc2c(c1)CCN(CCCn1c(-c3ccc4ccccc4c3)nc3ccncc31)CC2 | 15.1 | 16.1 | 10.4 |
| CN1CCN(Cc2cc(NC(=O)c3ccc(-c4ccc(Cl)cc4Cl)cc3)ccc2-c2ccccc2)CC1 | 6.54 | 2.47 | -0.1 |
| O=C(N[C@@H](Cc1ccccc1)C(=O)NC1CCCc2ccccc21)c1ccc(O)c(-c2ccc(Cl)c(Cl)c2)c1 (some centres undefined) | 0.59 | 0.41 | -0.1 |
| COc1ccc2nccc([C@@H](O)CN3CCC(NCc4cc5ccccn5n4)CC3)c2c1 | 4.35 | 4.49 | 4.75 |
| COc1ccc(O)c(Cc2cnc3nc(N)[nH]c(=O)c3c2C)c1 | 1.02 | 0.5 | 4.01 |
| CC(C)NCc1ccc(-c2ccc(-c3nc4cc(F)ccc4[nH]3)cc2)cc1 | 7.9 | 8.81 | 6.75 |
| Cc1ccc(F)c(C(=O)Nc2cccc(-c3nn4ccccc4c3-c3ccnc(Nc4cccc(F)c4)n3)c2)c1F | 9.44 | 8.92 | 6.93 |
| CN1CCN(CCCNCc2ccc(Nc3nccc(Nc4ccc(Oc5ccccc5)cc4)n3)cc2)CC1 | 0.09 | 1.17 | 1.48 |
| c1cc(-c2ccc(CNCCCN3CCOCC3)cc2)cc(-c2nc3ccccc3[nH]2)c1 | 1.09 | -0.33 | 2.29 |
| COc1ccc2nccc([C@@H](O)CN3CCC(NCc4cc5cc(C)ccc5s4)CC3)c2c1 | 31.5 | 46 | 21.9 |
| OCC1CCCCN1Cc1cccc(-c2cccc(-c3nc4ccccc4[nH]3)c2)c1 (centres undefined) | 6.6 | 4.14 | 4.46 |
| CCCc1cccc(OC)c1OCCCON1C(N)=NC(N)=NC1(C)C | -2.03 | -0.29 | 0.81 |
| O=C(CC(c1ccccc1)c1ccccc1O)N1CCOCC1 (centres undefined) | 0.4 | 1.12 | -0.06 |
| CCc1nc2nc(C)cc(Nc3ccc(F)c(Cl)c3)n2n1 | -2.16 | -3.69 | -1.67 |
| c1ccc2c(NCCCCCCCCNc3ccnc4ccccc34)ccnc2c1 | -0.47 | 0.85 | 1.12 |
